Test results: PubChem BioAssay (NCATS)
Inconclusive results are not listed. A call without a number means that no potency is given here. Calls of active or inactive are those of the source. Calls follow the shape of the dose curve; as a rule, active = well fitted curve in the direction sought with a large enough effect; inconclusive = small, poorly fitted or top-dose-only effect, or another doubt; inactive = no such curve, though single readings can be large; an effect the other way counts as inactive or inconclusive.

tested on: NIH3T3; experiment: qHTS assay to identify novel small-molecules to repurpose for Merkel cell carcinoma treatment (AID 1296009); settings: MCC and control cell lines, CellTiter-Glo viability, 72 h; at 44.8 µM (top of the series) unless noted; also: nearly all actives have a fitted effect of over 60% in size
How it was run: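 Cells were treated for 72 hr at 37 degree celsius with compounds in 8- or 11-point dose response. Viability was read by CellTiter-Glo luminescence, normalized to no-cell (cytotoxicity) and DMSO controls.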

Row | SMILES | outcome
1 | O=S(=O)(NC1CCNCC1)c1cc(S(=O)(=O)c2ccccc2)ccc1C(F)(F)F | inactive
2 | COCC(=O)N1CCc2cc(-c3csc(NC(=O)c4cc(OC)cc(OC)c4)n3)ccc21 | inactive
3 | CC1(C)OC(=O)C(OCC2CC2)=C1c1ccc(S(C)(=O)=O)cc1 | inactive
4 | C[C@]12CCC[C@](C)(C(=O)O)C1CCC13C=C(CO)C(CCC12)C3 (stereo not given in full) | inactive
5 | Cc1coc2c1CC1OC1(C)CCC1OC1(C)C2 (stereo not given) | inactive
6 | C/C=C1\[C@H](O[C@@H]2O[C@H](CO)[C@@H](O)[C@H](O)[C@H]2O)OC=C(C(=O)OC)[C@H]1CC(=O)OC | inactive [at 17.4 µM]
7 | C=CCc1ccc(O[C@@H]2O[C@H](CO[C@@H]3O[C@H](CO)[C@@H](O)[C@H](O)[C@H]3O)[C@@H](O)[C@H](O)[C@H]2O)c(O)c1 | inactive [at 17.4 µM]
8 | C=C1CCC2C(C)(C(=O)O)CC(O)CC2(C)C1CC/C(C)=C/C(=O)O (stereo not given) | inactive
9 | O=C(NC[C@H](O)CN1CCc2ccccc2C1)c1cc(NC2COC2)ncn1 | inactive
10 | Nc1ncnc2c1ncn2[C@H]1CCCO1 | inactive
11 | CC1(C)CCCC2(C)C3=C(C(=O)OC3O)C(O)CC12 (stereo not given) | inactive

tested on: C33A; experiment: Primary qHTS to identify gynecologic anti-cancer compounds using libraries of approved drugs and bioactive compounds (AID 1345084); settings: Gynecologic cancer cell panel viability, ATPlite luminescence, 48 h; series mostly up to 57.5 µM; also: nearly all actives have a fitted effect of over 55% in size
How it was run: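 48 h compound exposure at 37 C, 5% CO2; five-point qHTS. ATPlite luminescence readout of cell ATP.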

Row | SMILES | Potency | activity change, negative = cytotoxicity
12 | CC1(C)CC[C@]2(C(=O)O[C@@H]3O[C@H](CO)[C@@H](O)[C@H](O)[C@H]3O)CC[C@]3(C)C(=CCC4[C@@]5(C)C[C@@H](O)[C@H](O)C(CO)(CO)C5CC[C@]43C)C2[C@@H]1O (stereo not given in full) | inactive | –
13 | CO[C@@]12CC3[C@@H]([C@@H](O)[C@@H](OC(C)=O)C4[C@](C)(COC(C)=O)CCC[C@]34C)[C@@H](C)C1=CC(=O)O2 (stereo not given in full) | inactive | –
14 | C[C@]12C=CC(=O)C=C1CC[C@@H]1[C@@H]2[C@@H](O)C[C@@]2(C)[C@H]1CC[C@]2(O)C(=O)COC(=O)CCC(=O)O | inactive | –
15 | CC1CCC2C(C)(C)C(O)CCC2(C)C12Cc1c(O)cc3c(c1O2)C(N)=NC3 (stereo not given) | inactive | –
16 | CC12CC34C=CC(=O)C(C)(CCC(=O)O)C3C(CC1C4)O2 (stereo not given) | inactive | –
17 | O=C(O)C[C@H]1CCC(=O)[C@@H]1C/C=C\CCOC1OC(CO)C(O)C(O)C1O (stereo not given in full) | inactive | –
18 | COc1cc(/C=C/CO)ccc1O[C@@H]1O[C@H](CO)[C@@H](O)[C@H](O)[C@H]1O | inactive | –
19 | COc1ccc([C@H]2Cc3cccc(O)c3C(=O)O2)cc1 | inactive | –
20 | CC(=O)OC(C)OC(=O)C(C)c1ccc(-c2ccccc2)c(F)c1 (stereo not given) | inactive | –
21 | CC1OC(O[C@H]2[C@@H](O)C[C@@]3(C)C([C@H](O)C[C@]4(C)C3CC=C3C5CC(C)(C)CC[C@]5(C(=O)OC5OC(CO)C(O)C(O)C5OC5OCC(OC6OCC(OC7OCC(O)C(O)C7O)C(O)C6O)C(OC6OCC(O)(CO)C6O)C5O)CC[C@]34C)[C@]2(C)CO)C(O)C(O)C1O (stereo not given in full) | – | 4.56% [at 6.55 µM] (inactive)
22 | C/C=C/C1=CC2=CC(=O)C(C)(O)C(OC(=O)c3c(C)cc(O)cc3O)C2CO1 (stereo not given) | inactive | –
23 | OC[C@H]1O[C@@H](Oc2cc(O)cc(/C=C/c3ccc(O)cc3)c2)[C@H](O)[C@@H](O)[C@@H]1O | inactive | –
24 | c1ccc(C(OC2CCN(CCCc3nn[nH]n3)CC2)c2ccccc2)cc1 | inactive | –
25 | N[C@H]1C[C@H]1c1ccc(-c2cccc(O)c2)cc1 | inactive | –
26 | NCCOCCOCCNC(=O)Cc1ccc(Nc2nc(NCc3ccc(F)cc3)nc(NCC3CCCCC3)n2)cc1 | inactive | –
27 | COc1cc(-c2cccc(O)c2)cc2c1OCO2 | inactive | –
28 | CCC[C@@H]1C[C@@H](C(=O)N[C@@H]([C@H]2O[C@H](SC)[C@H](OP(=O)(O)O)[C@@H](O)[C@H]2O)[C@H](C)Cl)N(C)C1 | inactive | –
29 | CCCC(N[C@@H](C)C(=O)N1[C@H](C(=O)O)C[C@@H]2CCCC[C@@H]21)C(=O)OCC (stereo not given in full) | inactive | –
30 | C=CC(C)(C)C12CC3C(=O)NC(Cc4cnc[nH]4)C(=O)N3C1Nc1ccccc12 (stereo not given) | inactive | –
31 | CC1OC(OC2C(C)OC(OC3C(OC(=O)/C=C/c4ccc(O)cc4)C(CO)OC(OC4(COC(=O)/C=C/c5ccc(O)cc5)OC(CO)C(O)C4O)C3OC3OCC(O)(CO)C3O)C(O)C2O)C(O)C(O)C1O (stereo not given) | – | 4.08% [at 11.6 µM] (inactive)

Row | SMILES | Potency | activity change, negative = cytotoxicity
32 | CC1CCC2(C(=O)OC3OC(COC4OC(CO)C(O)C(O)C4O)C(O)C(O)C3O)CCC3(C)C(=CCC4C5(C)CCC(O)C(C)(C(=O)O)C5CCC43C)C2C1(C)O (stereo not given) | – | -3.16% [at 11.6 µM] (inactive)
33 | CN1Cc2c(N)cccc2C(c2ccccc2)C1 (stereo not given) | inactive | –
34 | CC(C)=CC/C=C(/C)[C@H]1CC[C@]2(C)[C@@H]1[C@H](O)CC1[C@@]3(C)CC[C@H](O)C(C)(C)[C@@H]3[C@@H](O[C@@H]3O[C@H](CO)[C@@H](O)[C@H](O)[C@H]3O[C@@H]3O[C@@H](C)[C@H](O)[C@@H](O)[C@H]3O)C[C@]12C (stereo not given in full) | inactive | –
35 | COc1cc(C2c3cc(O)c(OC)cc3CC(CO)C2CO)ccc1O (stereo not given) | inactive | –
36 | CC/C=C\C[C@H]1C(=O)C=C[C@@H]1CCCCCCCC(=O)O | inactive | –
37 | CC1=CCC2C(C)(CO)CCCC2(CO)C1CO (stereo not given) | inactive | –
38 | C[C@@H]1O[C@@H](O[C@@H]2[C@@H](O)[C@@H](O)[C@H](O[C@@H]3[C@@H](O)[C@@H](O[C@]4(CO)O[C@H](CO)[C@@H](O)[C@@H]4OC(=O)/C=C/c4ccc(O)cc4)O[C@H](CO)[C@H]3OC(=O)/C=C/c3ccc(O)cc3)O[C@H]2C)[C@H](O)[C@H](O)[C@H]1O | – | 0.544% [at 11.6 µM] (inactive)
39 | CC(=O)OCC(=O)O[C@@H]1[C@H]2[C@@H](OC(=O)c3ccccc3)[C@@H](C)C[C@]2(O)[C@H](OC(C)=O)C2(C)[C@H]3CC(C)(C)C(=O)[C@@H]3CC1(OC(C)=O)[C@@H]2OC(C)=O (stereo not given in full) | inactive | –
40 | O=S(=O)(NC1CCNCC1)c1cc(S(=O)(=O)c2ccccc2)ccc1C(F)(F)F | inactive | –
41 | COCC(=O)N1CCc2cc(-c3csc(NC(=O)c4cc(OC)cc(OC)c4)n3)ccc21 | inactive | –
42 | CC1(C)OC(=O)C(OCC2CC2)=C1c1ccc(S(C)(=O)=O)cc1 | inactive | –
43 | C[C@]12CCC[C@](C)(C(=O)O)C1CCC13C=C(CO)C(CCC12)C3 (stereo not given in full) | inactive | –
44 | Cc1coc2c1CC1OC1(C)CCC1OC1(C)C2 (stereo not given) | inactive | –
45 | C/C=C1\[C@H](O[C@@H]2O[C@H](CO)[C@@H](O)[C@H](O)[C@H]2O)OC=C(C(=O)OC)[C@H]1CC(=O)OC | inactive | –
46 | C=CCc1ccc(O[C@@H]2O[C@H](CO[C@@H]3O[C@H](CO)[C@@H](O)[C@H](O)[C@H]3O)[C@@H](O)[C@H](O)[C@H]2O)c(O)c1 | inactive | –
47 | C=C1CCC2C(C)(C(=O)O)CC(O)CC2(C)C1CC/C(C)=C/C(=O)O (stereo not given) | inactive | –
48 | O=C(NC[C@H](O)CN1CCc2ccccc2C1)c1cc(NC2COC2)ncn1 | inactive | –
49 | Nc1ncnc2c1ncn2[C@H]1CCCO1 | inactive | –
50 | CC1(C)CCCC2(C)C3=C(C(=O)OC3O)C(O)CC12 (stereo not given) | inactive | –
